3T3 cytotox: cytotoxic compounds in NIH 3T3 cells; AID 1345082; Potency, µM (series often up to 96.7 µM), inactives show at the top dose activity change, negative = cytotoxicity, hits mostly inhibitors; 4.3% of 94,000 active; NIH 3T3 viability, CellTiter-Glo ATP luminescence, 48-72 h; further: on the % scale 0 is the no-effect control and ±100 the full control effect; nearly all actives have a fitted effect of over 55% in size
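First NIH 3T3 cells are plated at 400 cells/well; next compound is pinned in; then plates incubate 48 or 72 hr at 37 °C; finally CellTiter-Glo is added and luminescence read after 10 min.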
HEK293 tox: cytotoxic compounds in HEK 293 cells. HEK 293 viability, ATP luminescence (CellTiter-Glo), 48-72 h. Potency, µM (highest dose often 115 µM), for the others: top-dose activity change, negative = cytotoxicity, usual class: inhibitors. 6.6% of 94,000 active. AID 1345083; further: on the % scale 0 is the no-effect control and ±100 the full control effect; nearly all actives have a fitted effect of over 60% in size
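HEK 293 seeded at 250 cells/well receive compound via pintool. After 48 or 72 hr at 37 degree Celsius, 5% CO2 and 95% humidity, CellTiter-Glo is dispensed and luminescence read following 10 min at room temperature.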
SNCA expr inhib: inhibitors of alpha-synuclein (SNCA) gene expression. HEK-293 SNCA-luciferase knock-in, luminescence, 24 h. Potency, µM (titrated, usually from 57.2 µM), for inactives: at the top dose activity change, negative = inhibition, usual class: inhibitors. 0.17% of 140,000 active. AID 1671194;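 further: plate controls were DMSO cells for no effect and cell-free wells for full effect; nearly all actives have a fitted effect of over 45% in size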
NPR1 antag: antagonists of human natriuretic peptide receptor Npr1 | P16066 | HEK293 hNpr1 GloSensor cGMP, ANP-stimulated luminescence | Potency, µM (highest dose often 46.3 µM), for the others: at the top dose activity change, negative = inhibition, most hits filed as inhibitors | 1.6% of 76,000 active | AID 1347048; calls by dose curve; further: on the % scale 0 is the no-effect control and ±100 the full control effect; nearly all actives have a fitted effect of over 60% in size
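HEK293 cells stably expressing human Npr1 and cGMP GloSensor pGS-40F, loaded 2 h with 2% GloSensor reagent, given compound 30 min at room temperature. Luminescence read before and 20 min after 0.1 nM hNppA.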
FLuc inh: Photinus pyralis luciferase inhibition. P08659. purified P. pyralis luciferase, luminescence, biochemical. Potency, µM (highest dose often 115 µM), most hits filed as inhibitors. 2.5% of 76,000 active. AID 1347043; further: on the % scale 0 is the no-effect control and ±100 the full control effect; nearly all actives have a fitted effect of over 65% in size
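Purified 10nM P. pyralis luciferase with 10uM D-luciferin and 10uM ATP in 50mM Tris acetate pH 7.5, 10mM Mg acetate, 0.01% Tween-20, 0.05% BSA. qHTS titration; luminescence read by CCD imager.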
SNCA viab count: counter-screen for SNCA expression inhibitors: cell viability. Potency, µM (top dose mostly 57.1 µM), inactives show top-dose activity change, negative = cytotoxicity, most hits filed as cytotoxic. 0.12% of 150,000 active. HEK-293-SNCA-luc viability, GF-AFC fluorescence, 24 h. AID 1671193;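 further: 0% = DMSO-treated cells and -100% = medium-only wells without cells; nearly all actives have a fitted effect of over 30% in size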
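Cytotoxicity counterscreen: after 24 h compound treatment of genome-edited SNCA-luciferase HEK-293 cells, live-cell protease substrate GF-AFC read by fluorescence after 30 min; activity scaled between DMSO (0%) and medium-only (-100%), curves Hill-fitted.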
NPR1 antag cnf: hNpr1 antagonism, confirmation assay | shares compounds with NPR1 antag | HEK293 hNpr1 cGMP GloSensor luminescence, ANP-stimulated | Potency, µM (series often up to 57.6 µM), for inactives: top-dose activity change, negative = inhibition, most hits filed as inhibitors | 76% of 1,400 active | AID 1347044; calls by dose curve; further: nearly all actives have a fitted effect of over 70% in size
NPR2 antag: selectivity test of Npr1 antagonists against human Npr2; Potency, µM (titrated, usually from 57.6 µM), without a hit: at the highest dose activity change, negative = inhibition, actives largely listed as inhibitors; shares compounds with NPR1 antag; AID 1347046; 67% of 1,400 active; HEK293 hNpr2 GloSensor cGMP luminescence, CNP-stimulated; calls by dose curve; further: nearly all actives have a fitted effect of over 70% in size
Target sequence (P20594 whole entry, looked up): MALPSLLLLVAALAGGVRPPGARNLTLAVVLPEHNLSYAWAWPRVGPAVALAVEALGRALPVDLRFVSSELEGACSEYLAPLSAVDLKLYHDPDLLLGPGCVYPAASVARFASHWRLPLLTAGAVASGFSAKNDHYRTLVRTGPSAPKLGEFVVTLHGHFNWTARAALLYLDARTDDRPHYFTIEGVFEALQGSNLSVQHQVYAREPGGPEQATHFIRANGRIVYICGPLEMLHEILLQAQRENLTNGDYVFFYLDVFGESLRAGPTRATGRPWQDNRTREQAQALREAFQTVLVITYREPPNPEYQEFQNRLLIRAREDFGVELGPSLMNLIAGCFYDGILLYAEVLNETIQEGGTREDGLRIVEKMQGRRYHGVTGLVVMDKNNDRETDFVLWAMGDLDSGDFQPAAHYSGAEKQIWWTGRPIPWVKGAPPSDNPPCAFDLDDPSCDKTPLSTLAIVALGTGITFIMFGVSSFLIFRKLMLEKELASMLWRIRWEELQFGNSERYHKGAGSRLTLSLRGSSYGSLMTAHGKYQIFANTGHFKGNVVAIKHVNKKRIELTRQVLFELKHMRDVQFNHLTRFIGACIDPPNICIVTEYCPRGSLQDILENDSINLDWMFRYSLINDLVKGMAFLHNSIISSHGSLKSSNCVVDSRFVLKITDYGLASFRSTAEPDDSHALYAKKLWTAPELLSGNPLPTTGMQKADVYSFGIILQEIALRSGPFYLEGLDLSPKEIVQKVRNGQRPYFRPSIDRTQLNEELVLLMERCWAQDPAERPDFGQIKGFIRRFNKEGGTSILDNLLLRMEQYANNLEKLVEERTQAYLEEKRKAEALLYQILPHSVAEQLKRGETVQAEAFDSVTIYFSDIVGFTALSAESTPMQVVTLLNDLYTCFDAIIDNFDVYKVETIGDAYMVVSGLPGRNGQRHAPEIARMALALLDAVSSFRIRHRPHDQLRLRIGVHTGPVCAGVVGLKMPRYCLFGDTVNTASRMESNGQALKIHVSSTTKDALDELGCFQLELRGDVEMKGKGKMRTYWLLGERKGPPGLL
FLuc counter: inhibits firefly luciferase, false Npr1 antagonist flag. purified FLuc enzyme, luminescence, Km substrate. AID 1347047. 0.7% of 1,400 active. Potency, µM (titrated, usually from 57.6 µM), for the others: at the highest dose activity change, negative = inhibition, usual class: inhibitors. shares compounds with NPR1 antag; further: series mostly up to about 58 µM; 0% is about no effect
GloSensor ctrl: counter-screen for Npr1 antagonists: GloSensor control cell line. shares compounds with NPR1 antag. HEK293 GloSensor cGMP, SNP-stimulated, luminescence. Potency, µM (top dose mostly 57.6 µM), for inactives: at the top dose activity change, negative = inhibition, actives largely listed as inhibitors. 69% of 1,400 active; calls by dose curve; further: on the % scale 0 is the no-effect control and ±100 the full control effect; nearly all actives have a fitted effect of over 70% in size
Active calls of the source: *; i = inactive; ? = inconclusive; / = no result given; [ ] = another dose, or the depositor's remark. The list is not random: actives were taken first. Their share in the collection is about 7.4%. Unless noted, the call rests on the fitted dose curve; in most records, active means well fitted curve in the direction sought with a large enough effect; inconclusive means small, poorly fitted or top-dose-only effect, or another doubt; inactive means no such curve, though single readings can be large; an effect the other way counts as inactive or inconclusive. Potency means the concentration at half of the fitted maximal effect.

SMILES	3T3 cytotox	HEK293 tox	SNCA expr inhib	NPR1 antag	FLuc inh	SNCA viab count	NPR1 antag cnf	NPR2 antag	FLuc counter	GloSensor ctrl
O=C(Nc1ccc(F)cc1)C1CCc2nnc(C3CC3)n21 (stereo not given)	-6%	5%	1%	/	/	-18%[12.5 µM]	/	/	/	/
O=C(c1ccc(F)cc1)N1CCC(C(=O)N2CCC(N3Cc4cccn4C3=O)CC2)CC1	?	-29%	7%	/	/	0%	/	/	/	/
O=C(Nc1ccccc1Cl)C1CN(C2CCCC2)C(=O)N1 (stereo not given)	-25%[138 µM]	-23%[172 µM]	1%[87.6 µM]	/	/	2%[12.5 µM]	/	/	/	/
Cc1c(C(=O)N(C)Cc2cc(-c3cccnc3)no2)oc2c(F)cccc12	?	?	10%	?	i	0%	?	-24%	6%	0%
COCCc1noc(C2Cc3ccccc3N2C(=O)CCc2cccc(OC)c2)n1 (stereo not given)	?	?	17%	/	/	-7%	/	/	/	/
COc1ccc(-c2ccc3ncc(Nc4ccccc4OC)n3n2)cn1	?	?	?	-2%[70.6 µM]	i	-22%[87.6 µM]	/	/	/	/
Cc1ccsc1C(=O)N1CCN(c2cc(-c3ccc(Cl)cc3)[nH]n2)CC1	25µM*	?	?	13µM*	i	-11%	24µM*	27µM*	-11%	22µM*
OC1CC(c2cc(N3CCC(Cc4noc(C5CC5)n4)CC3)ncn2)C1 (stereo not given)	?	-52%	?	0.79µM*	i	-14%	0.86µM*	1.2µM*	1%	0.77µM*
COc1ccc(-c2noc(CC3CCN(C(=O)Cc4ccc(OC)c(Cl)c4)CC3)n2)cc1	?	?	3%	13µM*	i	-1%	24µM*	24µM*	0%	17µM*
Cc1nc(CN2Cc3nc(-c4cnn(Cc5ccccc5)c4)ccc3OCC2=O)cs1	-29%[138 µM]	?	?	?	i	-18%[87.6 µM]	/	/	/	/
COc1ccc(-c2ccc(C(=O)N3CCC(NC(=O)c4ccccc4Cl)C3)cc2)nn1 (stereo not given)	-24%	-21%	/	/	/	/	/	/	/	/
O=C(c1cccc(Cl)c1)N1CCN(C(=O)c2nnn3c2COC(c2ccc(F)cc2)C3)CC1 (stereo not given)	?	?	2%	13µM*	i	3%	24µM*	24µM*	0%	24µM*
O=C(NCCCn1ccnc1)c1ccc(C2CCCNC2)cc1 (stereo not given)	i	0%	0%	4%	i	0%	/	/	/	/
COc1ccc(C(=O)NC2CN(c3ccnc4ccnn34)C2)cc1	-34%	-5%	?	/	/	2%	/	/	/	/
O=C(NC1CCCCC1)N1CCC(c2nc(C3CCOCC3)no2)CC1	-14%	-8%	?	12%	i	-9%	/	/	/	/
N#Cc1cccc(CN2CCc3nc(C(=O)NCC4CC4)oc3CC2)c1	?	?	12%[87.6 µM]	-24%[70.6 µM]	i	2%[87.6 µM]	/	/	/	/
Fc1ccc(-c2cnc([C@@H]3COCCN3Cc3c[nH]c4ccccc34)[nH]2)c(F)c1	?	79µM*	?	25µM*	i	-17%[87.6 µM]	35µM*	44µM*	-6%[86.2 µM]	40µM*
Cc1nn2c(c1-c1ccccc1[S+](C)(=O)[O-])N(Cc1ccc(C(=O)O)s1)CCC2	13µM*	?	4µM*	3.2µM*	i	?	9.9µM*	28µM*	3%[86.2 µM]	5µM*
O=C(Nc1ccc(F)cc1)c1c[nH]c2cccnc12	?	?	78%[87.6 µM]	/	/	?	?	?	4.4µM*	22µM*
COc1cccc(CC(=O)N2CCN(C(=O)c3nnn4c3COC(c3ccc(C)cc3)C4)CC2)c1 (stereo not given)	-7%	?	-25%	?	i	-19%	24µM*	?	4%	?
COc1ccc(-c2noc(CC3CCN(C(=O)c4ccc(OC)cc4OC)CC3)n2)cc1	?	?	-29%	2.8µM*	i	-6%	3.1µM*	4.8µM*	-2%	3.1µM*
COc1ccc(C(=O)N2CCN(c3cc(-c4cccs4)[nH]n3)CC2)c(C)c1	?	50µM*	-6%	11µM*	i	0%	19µM*	19µM*	0%	15µM*
Cc1nn2c(c1-c1ccccc1Oc1ccccc1)N(C(=O)COc1ccccc1)CCC2	?	79µM*	-12%[87.6 µM]	?	i	-4%[87.6 µM]	31µM*	22µM*	1%[86.2 µM]	?
O=C(CCc1nc2ccccc2s1)N1CCC(Cc2noc(-c3ccc(F)cc3)n2)C1 (stereo not given)	?	40µM*	?	11µM*	i	?	22µM*	22µM*	-8%	22µM*
CN1CCCN(Cc2ccc3c(c2)OCO3)c2ccccc21	?	?	25%	/	/	-17%	/	/	/	/
Fc1ccccc1Nc1cnc2ccc(-n3ccnc3)nn12	?	?	?	-11%[70.6 µM]	i	11%[87.6 µM]	/	/	/	/

Compound activity from PubChem BioAssay.
